# Data as given in PubChem BioAssay (EPA / NIEHS).
# Activity calls are given as the source filed them. Rule for the calls: active = hit-call score of the fitted dose curve at least 0.9, where 1 is the maximum; inactive = score below 0.9.
# Read-out: Bcl-2 (BID) gene, BID (gene 637)
# Test: LTEA_HepaRG_BID: Life Technologies and Expression Analysis (LTEA) Assay for Bcl-2 (BID) gene using HepaRG (AID 2283476)
# Conditions: mRNA level, 48 h; actives raise or lower the signal
# Method: LTEA_HepaRG is a cell based, multiplexed-readout assay that uses HepaRG, a human liver cell line, with measurements taken at 48 hours after chemical dosing on a 96-well plate.LTEA_HepaRG_BID is one of 102 assay component(s) measured in the LTEA HepaRG cell culture assay. It is a marker of Cell proliferation, survival, death.Data from the assay component LTEA_HepaRG_BID was analyzed into 1 endpoint. This assay endpoint, LTEA_HepaRG_BID, was analyzed with bidirectional fitting relative to DMSO as the negative control and baseline of activity. Using a type of inducible reporter, measures of mRNA induction for gain or loss-of-signal activity can be used to understand regulation of transcription factor activity. To generalize the intended target to other relatable targets, this assay endpoint is annotated to the cell cycle intended target family, where the subfamily is Cell proliferation, survival, death.
# A total of 1060 chemcials from the ToxCast library were tested in eight-point concentration-response experiments. Cell culture and cytotoxicity assays were conducted at Thermo Fisher Scientific's Custom Services facility (Madison, WI). A single lot of human HepaRG cells (Thermo Fisher Scientific, Frederick, MD) was used for the cell culture experiments. 96-well format collagen type I coated plates of human HepaRG cells were prepared using established methods. Briefly, cryopreserved HepaRG cells were thawed, plated at a density of approximately 100,000 cells/well in HepaRG Thaw, Plate, and General Purpose media (HPRG770, Thermo Fisher Scientific), and incubated for 48 hours. 0.5% DMSO was selected as vehicle control to balance the requisite need of DMSO in HepaRG cultures to maintain differentiation (for example, baseline metabolism, proportions of hepatocytes vs. cholangiocytes), while enabling further hepatic receptor pathway activation (for example, PXR and CAR) in response to chemical exposure. 48 hours after plating, the culture medium was replaced with HepaRG Serum-Free Incudtion Media. Cells were exposed to each test chemical in duplicate and maintained in CO2 incubators for another 48 hours. Chemical plates were thawed to room temperature and 200x concentrations of treatment groups were prepared. 8-point conentration-reponse curves were made with the highest exposure at 100 uM, followed by half-log dilutions, all in 0.5% DMSO. Each test plate contained variouse controls, induction positive controls (1mM phenobarbital), cytotoxicity positive controls ([…] aflatoxin B1), vehicle controls (0.5% DMSO), and total lysis controls (0.5% DMSO). Cell morphology images were taken using an Essen IncuCyte FLR automated microscope, with six 96-well plates imaged in about 24 minutes. Images were captured and exported and JPEG files. Spent culture media was transfered to black-well plates for the LDH assay, and remaining media was sorted at -80 C for later use. Cells were treated with RLT buffer and frozen until shipped for gene expression analysis. Total RNA was isolated from the cell suspension in 75 uL of Buffer RLT (Qiagen, Germantown, MD 20874) by Quintiles/Expression Analysis (Durham, NC) using a custom isolation procedure. Total RNA from each plate well was transferred to a preamplification plate. Fluidigm's 96.96 Dynamic ArrayTM (Fluidigm, Amsterdam, the Netherlands) technology was used for gene expression analyses by quantitative reverse transcription polymerase chain reaction (qRT-PCR, performed by Quintiles/Expression Analysis, Durham, NC)89. Standard TaqManTM Assays (Applied Biosystems/ThermoFisher Scientific, Foster City, CA) were used to assess the expression of 93 genes selected based on their selectivity and sensitivity to important hepatic receptors known to be modulated by environmental chemicals; importance in human hepatocyte functionality; and hepatotoxicity. […]
SMILES,outcome,AC50
CCCCOC(=O)CCCCCCCCC(=O)OCCCC,inactive,
Cc1cccc(C)c1O,inactive,
Cc1cc(NC(=O)C(=O)O)cc(C)c1Oc1ccc(O)c2c1CCC2,inactive,
COc1ccc2c(c1)c(CC(=O)O)c(C)n2C(=O)c1ccc(Cl)cc1,inactive,
NC(=O)Cn1c(=O)cc(CCN2CCN(c3nccc4sccc34)CC2)c2ccc(F)cc21,inactive,
CCCCC(CC)COC(=O)CC(C(=O)OCC(CC)CCCC)S(=O)(=O)O (stereo not given),,50000 nM (active)
O=C(N[C@@H](Cc1ccccc1)[C@@H](O)C(=O)N1C[C@@H](O)[C@@H](O)C1)c1cc2cc(Cl)ccc2[nH]1,inactive,
CCCCCCCCCCC,inactive,
CCCCc1ccc2c(n1)[C@@H](c1ccc(OC)cc1C[C@H](C)C(=O)O)[C@H](C(=O)O)[C@H]2c1ccc2c(c1)OCO2,inactive,
CCCCCCOCCO,inactive,
Cc1nc(C)nc(N2C[C@@H](C)N(c3ccnc([C@@H](C)O)n3)[C@@H](C)C2)n1,inactive,
Cc1oc(-c2ccccc2)nc1CCOc1cccc2c1ccn2CCC(=O)O,inactive,
O=C(OCCCCCOC(=O)c1ccccc1)c1ccccc1,,2700 nM (active)
CN1CCN(Cc2cc(-c3ccc4[nH]c(=O)oc4c3)co2)[C@@H](c2ccc(F)cc2)C1,inactive,
c1cc(-c2ccncc2)ccn1,inactive,
CCCCCCCCCCCCCCCC,inactive,
COc1ccc(C)cc1N,inactive,
Cc1cccc(Nc2cc(Cl)nc(SCC(=O)O)n2)c1C,,276 nM (active)
COc1ccc(S(=O)(=O)N2C(=O)[C@@](c3ccccc3OC)(N3C[C@H](O)C[C@H]3C(=O)N(C)C)c3cc(Cl)ccc32)c(OC)c1,inactive,
CN1CCCC1=O,inactive,

SMILES,outcome,AC50
CCCCCCCCCCCCCCCCCC(=O)O,inactive,
CCCCCCCCCCCCCO,inactive,
C=CCc1ccc(O)c(OC)c1,inactive,
NCC1(Cc2noc(=O)[nH]2)CCCCC1,inactive,
CC1=C(/C=C/C(C)=C/C=C/C(C)=C/CO)C(C)(C)CCC1,inactive,
CNC(=O)[C@H]1O[C@@H](n2cnc3c(NCc4cc(Cl)ccc4OCc4cc(C)no4)ncnc32)[C@H](O)[C@@H]1N,inactive,
Cc1ccccc1Cl,inactive,
O=C(O)CCCCC(=O)O,inactive,
CCCc1cc(=O)[nH]c(=S)[nH]1,inactive,
Clc1cc(Cl)c(Cl)cc1Cl,inactive,
CC1(C)CC(N=C=O)CC(C)(CN=C=O)C1 (stereo not given),inactive,
Cc1ccc(C(C)C)c(O)c1,inactive,
CCCCCCC(=O)OCC,inactive,
Nc1ccc(S(=O)(=O)c2ccc(N)cc2)cc1,inactive,
O=C(O)Cc1ccccc1Nc1c(Cl)cccc1Cl,inactive,
Cc1ccc(Cl)cc1,inactive,
Cc1ccc2ncccc2c1,inactive,
CNCc1cc(F)ccc1Oc1ccc(Cl)c(Cl)c1,inactive,
CC=Cc1ccc(O)c(OC)c1,inactive,
C=CCOC(=O)c1ccccc1C(=O)OCC=C,inactive,
